Compound activity: PubChem BioAssay, The Scripps Research Institute Molecular Screening Center
Shown are actives, neighbours in structure and some others; about 3.3% of the full set was active somewhere.
PRMT1 inh: PRMT1 methyltransferase inhibitors, primary screen, biochemical, fluorescence polarization; Protein arginine N-methyltransferase 1 (Homo sapiens), Q99873; 1.3% of 370,000 active; recombinant PRMT1, activity-based probe fluorescence polarization; AID 652257, 2013; inhibition, % at 2.79 µM;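 active = inhibition above about 21% made by adding two undisclosed values, limit read from the data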
TLR9-MyD88 inh: inhibitors of TLR9-MyD88 association in cells, primary screen, cell-based, CHO, BLA complementation, fluorescence | Toll-like receptor 9 (Homo sapiens) + Myeloid differentiation primary response protein … | CCF4 FRET ratio | inhibition, % at 4.98 µM | 0.21% of 340,000 active | AID 504734, 2011;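 active = inhibition above the mean over all tested compounds plus 3 SD, cut at about 21% in these data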
NOD2-RIPK2 inh: NOD2-RIPK2 binding disruptors in cells, primary screen, fluorescence, CHO cells, BLA complementation. Receptor-interacting serine/threonine-protein kinase 2 (Homo sapiens), O43353. CCF4 ratio. inhibition, % at 4.98 µM. 0.38% of 360,000 active. AID 624267, 2012; in the data active = inhibition above about 21%
ABHD5 PLIN5 PPI: ABHD5-PLIN5 interaction inhibitors, primary screen, cell lysate, split luciferase complementation, luminescence. Perilipin-5 (Homo sapiens) + 1-acylglycerol-3-phosphate O-acyltransferase ABHD5 (Homo …. Split G. princeps luciferase complementation, 4 h. inhibition, % at 4 µM. 0.78% of 360,000 active. AID 602281, 2012;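 active = inhibition above the mean inhibition across every tested compound plus 3 SD, cut at about 22% in these data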
rCAG RNA binder: binders of r(CAG) RNA repeats, primary screen, biochemical, fluorescence. r(CAG) RNA repeat, TO-PRO-1 dye displacement fluorescence. inhibition, % at 3 µM. 1.3% of 370,000 active;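 active = inhibition above the plate cutoff, the mean of all test compounds on that plate plus 3 SD, cut at about 35% in these data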;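 note: higher means more dye released from RNA so lower well fluorescence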
TLR4 MyD88 comp: inhibitors of TLR4-MyD88 association in cells, primary screen, cell-based, HeLa CL3-4, BLA complementation, FRET ratio. AID 861, 2007. inhibition, % at 8.4 µM. HeLa CL3-4 TLR4/MyD88 BLA complementation. Toll-like receptor 4 (Homo sapiens) + Myeloid differentiation primary response protein …. 0.18% of 200,000 active; in the data active = inhibition above about 25%
Target sequence (O00206 whole entry, looked up): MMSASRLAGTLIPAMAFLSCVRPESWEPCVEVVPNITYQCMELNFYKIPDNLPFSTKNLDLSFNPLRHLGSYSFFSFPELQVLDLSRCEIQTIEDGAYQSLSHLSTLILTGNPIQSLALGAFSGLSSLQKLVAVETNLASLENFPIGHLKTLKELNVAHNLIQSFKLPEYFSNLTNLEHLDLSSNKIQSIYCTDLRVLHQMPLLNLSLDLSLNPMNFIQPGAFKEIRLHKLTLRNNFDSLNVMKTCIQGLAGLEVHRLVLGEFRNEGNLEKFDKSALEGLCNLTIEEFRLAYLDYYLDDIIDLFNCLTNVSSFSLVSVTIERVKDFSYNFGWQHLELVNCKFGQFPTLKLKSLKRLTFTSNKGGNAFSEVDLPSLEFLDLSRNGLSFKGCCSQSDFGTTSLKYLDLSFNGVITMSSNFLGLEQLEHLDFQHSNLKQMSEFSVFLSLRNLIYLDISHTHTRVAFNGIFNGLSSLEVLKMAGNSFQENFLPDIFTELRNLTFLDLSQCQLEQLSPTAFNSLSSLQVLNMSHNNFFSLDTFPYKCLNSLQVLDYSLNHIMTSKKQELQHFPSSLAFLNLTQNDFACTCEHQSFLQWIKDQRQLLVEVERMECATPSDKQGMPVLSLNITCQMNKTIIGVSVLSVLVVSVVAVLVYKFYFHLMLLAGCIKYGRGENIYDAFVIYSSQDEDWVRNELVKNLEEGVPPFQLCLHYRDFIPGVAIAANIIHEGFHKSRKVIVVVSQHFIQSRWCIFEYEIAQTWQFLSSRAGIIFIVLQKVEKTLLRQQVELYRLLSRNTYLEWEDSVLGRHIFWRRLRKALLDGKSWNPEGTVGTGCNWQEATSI
Target sequence (Q99836 whole entry, looked up): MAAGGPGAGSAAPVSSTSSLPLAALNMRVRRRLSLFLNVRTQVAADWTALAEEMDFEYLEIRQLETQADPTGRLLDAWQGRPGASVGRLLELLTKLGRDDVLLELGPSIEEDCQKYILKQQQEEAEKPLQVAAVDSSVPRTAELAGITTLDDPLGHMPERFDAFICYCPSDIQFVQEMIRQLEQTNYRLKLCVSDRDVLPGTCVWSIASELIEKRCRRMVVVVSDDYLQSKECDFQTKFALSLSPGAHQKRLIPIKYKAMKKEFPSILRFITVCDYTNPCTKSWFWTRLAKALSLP
ABHD5 PLIN5 conf: ABHD5-PLIN5 interaction inhibitors, confirmation, biochemical, luminescence. shares compounds with ABHD5 PLIN5 PPI. inhibition, % at 4 µM. 67% of 2,200 active; in the data active = inhibition above about 23%
HNF4 split-luc: HNF4 dimerization inhibitors, counter-screen for ABHD5-PLIN5 interaction inhibitor project, biochemical, split-luciferase complementation, luminescence. shares compounds with ABHD5 PLIN5 PPI. 77% of 2,200 active. inhibition, % at 4 µM;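 active = mean inhibition across replicate wells exceeding the computed hit threshold, cut at about 13% in these data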;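 note: light from luciferase halves that rejoin when HNF4 fusion proteins dimerize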
NOD2-RIPK2 conf: NOD2-RIPK2 binding disruptors, retest, confirmation, fluorescence, CHO cells, BLA complementation, triplicate; shares compounds with NOD2-RIPK2 inh; CCF4 FRET; inhibition, % at 4.98 µM; 70% of 1,200 active; AID 624370, 2012;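 active = mean inhibition across replicates above a set limit taken from the earlier primary screen, cut at about 21% in these data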
NOD2 BLA counter: counter-screen for NOD2-RIPK2 interaction inhibitors: BLA reporter; shares compounds with NOD2-RIPK2 inh; CHO BLA reporter, CCF4 FRET ratio, counterscreen; inhibition, % at 4.98 µM; 57% of 1,200 active;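 active = mean inhibition above the low-control mean inhibition plus three low-control SD, cut at about 11% in these data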
rCAG bind conf: small molecules binding CAG repeat RNA – biochemical, fluorescence, confirmation; shares compounds with rCAG RNA binder; AID 652065, 2013; r(CAG) RNA repeat, TO-PRO-1 dye displacement fluorescence; inhibition, % at 3 µM; 70% of 4,300 active;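 active = inhibition above a per-plate cutoff, the mean inhibition of sample wells plus 3 SD, cut at about 35% in these data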;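 note: loss of TO-PRO-1 fluorescence as compound displaces dye from 1x1 AA loop RNA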
DNA CAG counter: displacement of TO-PRO-1 from CAG DNA duplex, counter-screen for rCAG RNA repeat binder project, biochemical, fluorescence, TO-PRO-1 dye, d(CAG) DNA oligo. shares compounds with rCAG RNA binder. d(CAG) DNA oligo TO-PRO-1 dye displacement. inhibition, % at 3 µM. 94% of 4,300 active. AID 652068, 2013;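 active = inhibition above its plate's cutoff, the mean test-well inhibition plus 3 SD, cut at about 4.8% in these data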;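 note: hits displace the dye from DNA and so lower well fluorescence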
PRMT1 confirm: PRMT1 methyltransferase inhibitors, confirmation, biochemical, fluorescence polarization, triplicate; recombinant His-PRMT1, activity-based probe fluorescence polarization; 42% of 3,300 active; inhibition, % at 2.79 µM; shares compounds with PRMT1 inh;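 active = mean inhibition across replicates above the hit cutoff derived for the earlier primary screen, cut at about 22% in these data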
Of the large screens only hits and unclear results are named; the others gave an inactive call (follow-up assays come after a bar, where shown).

O=C(Cn1sc2ccccc2c1=O)Nc1ccccc1	PRMT1 inh 86.7, ABHD5 PLIN5 PPI 64.5 (no result: TLR4 MyD88 comp) | ABHD5 PLIN5 conf 81.1 | HNF4 split-luc 116.3 | PRMT1 confirm 89.5
NC1=NC(c2ccc(Cl)cc2)C(C(=O)c2ccccc2)N1 (centres undefined)	none (no result: TLR4 MyD88 comp)
CCc1ccc(/C=C/C(=O)c2cc(Br)ccc(=O)c2O)cc1	PRMT1 inh 31.5, ABHD5 PLIN5 PPI 30.3, rCAG RNA binder 45.6 | ABHD5 PLIN5 conf 61.4 | HNF4 split-luc 46.3 | rCAG bind conf 54.5 | DNA CAG counter 25.4 | PRMT1 confirm inactive
O=C(O)c1ccc(N/N=C/C2=C(N3CCOCC3)C(=C\c3ccccc3)/CC2)cc1	PRMT1 inh 32.8, ABHD5 PLIN5 PPI 25.0, rCAG RNA binder 72.0 (no result: TLR4 MyD88 comp) | ABHD5 PLIN5 conf inactive | HNF4 split-luc 42.4 | rCAG bind conf 74.8 | DNA CAG counter 35.9 | PRMT1 confirm inactive
Cc1ccc(C(=O)CCS(=O)(=O)c2ccc(Br)cc2)cc1	none (no result: TLR4 MyD88 comp)
O=C(c1ccc(-c2ccc([N+](=O)[O-])cc2)o1)N1CCCCCCC1	PRMT1 inh 30.7, ABHD5 PLIN5 PPI 38.6 (no result: TLR4 MyD88 comp) | ABHD5 PLIN5 conf 42.2 | HNF4 split-luc 32.6 | PRMT1 confirm inactive
Nc1ccccc1SC(CC(=O)c1ccccc1)c1cccc([N+](=O)[O-])c1 (centres undefined)	PRMT1 inh 86.0, ABHD5 PLIN5 PPI 75.9 (no result: TLR4 MyD88 comp) | ABHD5 PLIN5 conf 38.5 | HNF4 split-luc 100.0 | PRMT1 confirm 57.5
S=c1nc(C2CC2)n(-c2ccccc2)[nH]1	none (no result: TLR4 MyD88 comp)
C[C@H](NC(=O)[C@@H]1Cc2ccccc2CN1)C(=O)NC1CCCC1	none (no result: TLR4 MyD88 comp)
Cc1cc(C(=O)Nc2ccc(S(=O)(=O)Nc3onc(C)c3C)cc2)cs1	none
COc1ccc2nc(C)cc(SCC(=O)N/N=C/c3ccc(O)c(O)c3)c2c1	none
CC(=O)Nc1c2c(nn1-c1ccccc1C)CS(=O)(=O)C2	none (no result: TLR4 MyD88 comp)
Cc1cccc(CS(=O)(=O)c2ncc(Cl)c(C(=O)Nc3c(C)cccc3C)n2)c1	PRMT1 inh 24.9, NOD2-RIPK2 inh 67.3, ABHD5 PLIN5 PPI 74.6 (no result: TLR4 MyD88 comp) | ABHD5 PLIN5 conf 89.0 | HNF4 split-luc 106.8 | NOD2-RIPK2 conf 47.4 | NOD2 BLA counter inactive | PRMT1 confirm inactive
C=CCOC(=O)/C=C/C(=O)NC(N)=O	PRMT1 inh 76.5, ABHD5 PLIN5 PPI 35.4 (no result: TLR4 MyD88 comp) | ABHD5 PLIN5 conf 56.8 | HNF4 split-luc 54.9 | PRMT1 confirm 69.2
O=C(O)c1ccc(Nc2cc(Cl)c3nonc3c2[N+](=O)[O-])cc1	PRMT1 inh 62.7, ABHD5 PLIN5 PPI 31.2 | ABHD5 PLIN5 conf 63.5 | HNF4 split-luc 95.3 | PRMT1 confirm 31.7
O=C(/C=C/c1ccc(-c2ccccc2[N+](=O)[O-])o1)c1ccc(F)cc1	PRMT1 inh 33.0, ABHD5 PLIN5 PPI 28.9 | ABHD5 PLIN5 conf 42.6 | HNF4 split-luc 32.7 | PRMT1 confirm inactive
O=S(=O)(CC1NCc2cc(F)ccc21)NCc1ccc(F)cc1 (centres undefined)	none (no result: TLR9-MyD88 inh, NOD2-RIPK2 inh, ABHD5 PLIN5 PPI, TLR4 MyD88 comp)
Cc1cccc(NC(=O)C2CCN(c3nnc(-n4cccc4)s3)CC2)c1C	none (no result: TLR9-MyD88 inh, NOD2-RIPK2 inh, ABHD5 PLIN5 PPI, TLR4 MyD88 comp)
Cc1ccc(S(=O)(=O)CCC(=O)c2cccc([N+](=O)[O-])c2)cc1	PRMT1 inh 82.9, NOD2-RIPK2 inh 22.4, ABHD5 PLIN5 PPI 33.2 (no result: TLR4 MyD88 comp) | ABHD5 PLIN5 conf 64.9 | HNF4 split-luc 98.0 | NOD2-RIPK2 conf 38.5 | NOD2 BLA counter inactive | PRMT1 confirm 90.8
COc1ccc(CN(C)C(=O)c2cccc(Oc3ccccc3)c2)c(OC)c1OC	none (no result: TLR4 MyD88 comp)
O=C(c1cccc(S(=O)(=O)N2CCN(c3ccc(F)cc3)CC2)c1)N1CCN(c2ccccc2O)CC1	none (no result: TLR4 MyD88 comp)
CC1(C)CC(=O)C(CS(=O)(=O)c2ccccc2)=C(O)C1	PRMT1 inh 27.2, ABHD5 PLIN5 PPI 43.9 (no result: TLR4 MyD88 comp) | ABHD5 PLIN5 conf 50.2 | HNF4 split-luc 92.2 | PRMT1 confirm 22.2
O=c1oc2cc(O)c(Cl)cc2c2ccccc12	none
Nc1ccccc1SC(CC(=O)c1ccccc1)c1ccc([N+](=O)[O-])cc1 (centres undefined)	PRMT1 inh 82.8, ABHD5 PLIN5 PPI 71.1 (no result: TLR4 MyD88 comp) | ABHD5 PLIN5 conf 70.5 | HNF4 split-luc 85.4 | PRMT1 confirm 61.2
COc1cc(N=c2ssnc2Cl)cc(OC)c1OC	PRMT1 inh 97.3, ABHD5 PLIN5 PPI 61.0 | ABHD5 PLIN5 conf 67.8 | HNF4 split-luc 103.2 | PRMT1 confirm 90.0
O=C(O)c1ccc(S(=O)(=O)c2ccc([N+](=O)[O-])cc2[N+](=O)[O-])cc1	PRMT1 inh 29.9, ABHD5 PLIN5 PPI 42.3 (no result: TLR4 MyD88 comp) | ABHD5 PLIN5 conf 68.3 | HNF4 split-luc 110.2 | PRMT1 confirm 26.8
COc1cccc(CNCCc2c[nH]c3ccccc23)c1OCc1ccc(F)cc1	none
NNC(=O)c1cc(-c2cccs2)nc2ccccc12	none (no result: TLR4 MyD88 comp)
